Structures can show the parent of a compound that is named as a salt. ± gives the standard error. About 130 (10%) of roughly 1,300 compounds showed an effect of 50% or more. The sample as a whole holds a higher share of strong results than the screen did.
System: Trichoderma virens ATCC 9645
Experiment: growth yield (OD600) with compound + IPBC relative to untreated control; higher = less growth inhibition
Conditions: compound concentration: 100 uM, IPBC concentration: 200 ng/ml
Summary of the method: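 Trichoderma virens ATCC 9645 spores from 7-day potato dextrose agar plates were suspended in potato dextrose broth at 15,000 spores ml^−1. Aliquots of 100 μl with library compounds at 100 μM final, with or without a co-applied biocide at 200 ng ml^−1, were grown in 96-well plates at 30 °C. OD600 was read at 40 h and 72 h on a BioTek EL800. Growth is expressed relative to the control without either agent, as means of duplicate screens.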

## CCCNC(C)(C)COC(=O)c1ccccc1 [Meprylcaine hydrochloride] + CCCCNC(=O)OCC#CI [3-iodo-2-propynyl butylcarbamate (IPBC)]
40 h
  growth yield: 87.7 ± 7.6%
72 h
  growth yield: 91.8 ± 5.1%

## CCCSc1ccc2[nH]c(NC(=O)OC)nc2c1 [Albendazole] + CCCCNC(=O)OCC#CI [3-iodo-2-propynyl butylcarbamate (IPBC)]
40 h
  growth yield: 87.7 ± 8.9%
72 h
  growth yield: 99.7 ± 2.8%

## NC[C@H]1CC[C@H](C(=O)O)CC1 [Tranexamic acid] + CCCCNC(=O)OCC#CI [3-iodo-2-propynyl butylcarbamate (IPBC)]
40 h
  growth yield: 100 ± 3.8%
72 h
  growth yield: 104 ± 1.1%

## O=C1c2c(O)ccc(O)c2C(=O)c2c(NCCNCCO)ccc(NCCNCCO)c21 [Mitoxantrone dihydrochloride] + CCCCNC(=O)OCC#CI [3-iodo-2-propynyl butylcarbamate (IPBC)]
40 h
  growth yield: 1.27 ± 1.3%
72 h
  growth yield: 0%

## CCC1(c2ccccc2)NC(=O)N(C)C1=O (stereo not given) [Mephenytoin] + CCCCNC(=O)OCC#CI [3-iodo-2-propynyl butylcarbamate (IPBC)]
40 h
  growth yield: 88.5 ± 2.4%
72 h
  growth yield: 100 ± 9.9%

## COC(=O)Nc1nc2cc(C(=O)c3ccccc3)ccc2[nH]1 [Mebendazole] + CCCCNC(=O)OCC#CI [3-iodo-2-propynyl butylcarbamate (IPBC)]
40 h
  growth yield: 68 ± 1.9%
72 h
  growth yield: 89.36 ± 0.63%

## CN(C)[C@@H]1C(O)=C(C(N)=O)C(=O)[C@@]2(O)C(O)=C3C(=O)c4c(O)ccc(Cl)c4[C@@H](O)[C@H]3C[C@@H]12 [Demeclocycline hydrochloride] + CCCCNC(=O)OCC#CI [3-iodo-2-propynyl butylcarbamate (IPBC)]
40 h
  growth yield: 68.8 ± 2.4%
72 h
  growth yield: 76.1 ± 1.1%

## CCCOc1ccc2[nH]c(NC(=O)OC)nc2c1 [Oxibendazol] + CCCCNC(=O)OCC#CI [3-iodo-2-propynyl butylcarbamate (IPBC)]
40 h
  growth yield: 44.6 ± 2.1%
72 h
  growth yield: 85 ± 4.8%

## O=C1c2c(O)cccc2Cc2cccc(O)c21 [Anthralin] + CCCCNC(=O)OCC#CI [3-iodo-2-propynyl butylcarbamate (IPBC)]
40 h
  growth yield: 71.8 ± 3.8%
72 h
  growth yield: 82.4 ± 1.3%

## C[N+]1(C)CCC(OC(=O)C(O)(c2ccccc2)C2CCCC2)C1 (stereo not given) [Glycopyrrolate] + CCCCNC(=O)OCC#CI [3-iodo-2-propynyl butylcarbamate (IPBC)]
40 h
  growth yield: 101 ± 14%
72 h
  growth yield: 98.7 ± 8.1%

## CC(C)CC(N(C)C)C1(c2ccc(Cl)cc2)CCC1 (stereo not given) [Sibutramine hydrochloride] + CCCCNC(=O)OCC#CI [3-iodo-2-propynyl butylcarbamate (IPBC)]
40 h
  growth yield: 76.7 ± 0.79%
72 h
  growth yield: 90.82 ± 0.42%

## CN(C)[C@@H]1C(O)=C(C(N)=O)C(=O)[C@@]2(O)C(O)=C3C(=O)c4c(O)cccc4[C@@](C)(O)[C@H]3C[C@@H]12 [Tetracycline hydrochloride] + CCCCNC(=O)OCC#CI [3-iodo-2-propynyl butylcarbamate (IPBC)]
40 h
  growth yield: 99.3 ± 11%
72 h
  growth yield: 96.9 ± 6.3%

## CO[C@H]1/C=C/O[C@@]2(C)Oc3c(C)c(O)c4c(O)c(c(/C=N/N5CCN(C6CCCC6)CC5)c(O)c4c3C2=O)NC(=O)/C(C)=C\C=C\[C@H](C)[C@H](O)[C@@H](C)[C@@H](O)[C@@H](C)[C@H](OC(C)=O)[C@@H]1C [Rifapentine] + CCCCNC(=O)OCC#CI [3-iodo-2-propynyl butylcarbamate (IPBC)]
40 h
  growth yield: 90.2 ± 0.95%
72 h
  growth yield: 94.5 ± 2.6%

## Cc1ncc(CO)c(CO)c1O [Pyridoxine hydrochloride] + CCCCNC(=O)OCC#CI [3-iodo-2-propynyl butylcarbamate (IPBC)]
40 h
  growth yield: 79.58 ± 0.79%
72 h
  growth yield: 85.7 ± 2.2%

## CCN(CC)CCOC(=O)C(Cc1cccc2ccccc12)CC1CCCO1 (stereo not given) [Nafronyl oxalate] + CCCCNC(=O)OCC#CI [3-iodo-2-propynyl butylcarbamate (IPBC)]
40 h
  growth yield: 71.5 ± 1.3%
72 h
  growth yield: 87.36 ± 0.1%

## COC(=O)Nc1nc2cc(C(=O)c3ccc(F)cc3)ccc2[nH]1 [Flubendazol] + CCCCNC(=O)OCC#CI [3-iodo-2-propynyl butylcarbamate (IPBC)]
40 h
  growth yield: 86.4 ± 5.4%
72 h
  growth yield: 91.1 ± 4.9%

## Nc1nc(O)c2ncn(CCC(CO)CO)c2n1 [Penciclovir] + CCCCNC(=O)OCC#CI [3-iodo-2-propynyl butylcarbamate (IPBC)]
40 h
  growth yield: 82.76 ± 0.48%
72 h
  growth yield: 95.6 ± 1.3%

## Cc1ccccc1C(=O)Nc1ccc(C(=O)N2CCCC(O)c3cc(Cl)ccc32)c(C)c1 (stereo not given) [Tolvaptan] + CCCCNC(=O)OCC#CI [3-iodo-2-propynyl butylcarbamate (IPBC)]
40 h
  growth yield: 107 ± 2.5%
72 h
  growth yield: 107.1 ± 0.94%

## COC(=O)Nc1nc2cc([S+]([O-])c3ccccc3)ccc2[nH]1 (stereo not given) [Oxfendazol] + CCCCNC(=O)OCC#CI [3-iodo-2-propynyl butylcarbamate (IPBC)]
40 h
  growth yield: 93.4 ± 6.3%
72 h
  growth yield: 98.2 ± 4.2%

## CN1CCCC(CC2c3ccccc3Sc3ccccc32)C1 (stereo not given) [Metixene hydrochloride] + CCCCNC(=O)OCC#CI [3-iodo-2-propynyl butylcarbamate (IPBC)]
40 h
  growth yield: 48.9 ± 2.2%
72 h
  growth yield: 85.3 ± 2%

## CCCCc1ccc2[nH]c(NC(=O)OC)nc2c1 [Parbendazole] + CCCCNC(=O)OCC#CI [3-iodo-2-propynyl butylcarbamate (IPBC)]
40 h
  growth yield: 27 ± 4.1%
72 h
  growth yield: 80.2 ± 2.2%

## CCC[C@H](N[C@@H](C)C(=O)N1[C@H](C(=O)O)C[C@@H]2CCCC[C@@H]21)C(=O)OCC [Perindopril] + CCCCNC(=O)OCC#CI [3-iodo-2-propynyl butylcarbamate (IPBC)]
40 h
  growth yield: 98.8 ± 5.1%
72 h
  growth yield: 97.5 ± 3.1%

## O=C1c2cccc(O)c2C(=O)c2c(O)cccc21 [1,8-Dihydroxyanthraquinone] + CCCCNC(=O)OCC#CI [3-iodo-2-propynyl butylcarbamate (IPBC)]
40 h
  growth yield: 55.12 ± 0.16%
72 h
  growth yield: 77.2 ± 1.9%

## N#Cc1cc(NC(=O)C(=O)O)c(Cl)c(NC(=O)C(=O)O)c1 [Lodoxamide] + CCCCNC(=O)OCC#CI [3-iodo-2-propynyl butylcarbamate (IPBC)]
40 h
  growth yield: 114 ± 10%
72 h
  growth yield: 109 ± 12%

## C=C(NC(=O)C(=C)NC(=O)c1csc(C2=N[C@@H]3c4csc(n4)[C@H]4NC(=O)c5csc(n5)[C@H]([C@](C)(O)[C@@H](C)O)NC(=O)[C@H]5CSC(=N5)/C(=C/C)NC(=O)[C@H]([C@@H](C)O)NC(=O)c5csc(n5)[C@]3(CC2)NC(=O)[C@H](C)NC(=O)C(=C)NC(=O)[C@H](C)NC(=O)[C@H]([C@@H](C)CC)N[C@@H]2C=Cc3c([C@H](C)O)cc(nc3[C@H]2O)C(=O)O[C@@H]4C)n1)C(N)=O [Thiostrepton] + CCCCNC(=O)OCC#CI [3-iodo-2-propynyl butylcarbamate (IPBC)]
40 h
  growth yield: 101 ± 2.5%
72 h
  growth yield: 100 ± 1.6%

Source: the supplement of paper PMC8007513
